Source: PubChem BioAssay
BAZ2B inh: BAZ2B (human) inhibition. Q9UIF8. AlphaScreen BAZ2B-H3K14Ac peptide displacement. Potency, µM (doses to about 114 µM), for inactives: at the top dose activity change, negative = inhibition, usual class: inhibitors. 360,000 compounds, 4.4% hits. AID 504333; further: on the % scale 0 is the no-effect control and ±100 the full control effect; nearly all actives have a fitted effect of over 60% in size
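AlphaScreen luminescence quantifies BAZ2B engagement of H3K14Ac peptide; the protein and biotinylated peptide are both at 50 nM final, buffer PBS pH 7.4 with 0.01% Tween-20, all steps at room temperature.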
G9a inh: G9a (human) methyltransferase inhibition; Q96KQ7; 350,000 compounds, 8.8% hits; G9a H3K9 monomethylation, AlphaScreen, 2 h; Potency, µM (doses to about 102 µM), for the others: top-dose activity, negative = inhibition, most hits filed as inhibitors; further: on the % scale 0 is the no-effect control and ±100 the full control effect; nearly all actives have a fitted effect of over 75% in size
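Enzyme 20 nM + cpd, 15 min RT; add b-H3K9 pep 500 nM / SAM 20 uM; 2 h RT; anti-H3K9me1 Ab 0.5 ug/mL + SA donor / anti-rabbit acceptor beads 20 ug/mL each, 10 min; AlphaScreen read.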
Sfp PPTase inh: inhibitors of Bacillus subtilis Sfp phosphopantetheinyl transferase. Biochemical Sfp PPTase activity, qHTS. Potency, µM, without a hit: largest response in the series, negative = inhibition, hits mostly inhibitors. 310,000 compounds, 3.5% hits;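 further: the enzyme is Sfp with the accession as filed and its product quenches rhodamine fluorescence; 0% = enzyme reaction without inhibitor and -100% = no enzyme wells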
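With Hepes-Na pH 7.6 buffer containing 10 mM MgCl2, Sfp (15 nM) modified BHQ-2-YbbR (12.5 uM) using rhodamine-CoA (5 uM). Two reads 30 minutes apart at 525/598 nm yielded each well's rate.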
HP1b chromo inh: HP1-beta chromodomain-methylated histone interaction inhibition. P83916. AlphaScreen HP1-beta / biotin-H3K9me3 peptide binding. Potency, µM (series often up to 114 µM), for inactives: at the highest dose activity change, negative = inhibition, hits mostly inhibitors. 390,000 compounds, 0.56% hits. AID 540317; further: nearly all actives have a fitted effect of over 70% in size
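AlphaScreen: HP1-beta (50 nM) preformed 30 min with biotin-H3(1-18)K9me3 peptide (50 nM) in PBS pH 7.4, 0.01% Tween-20. Compound added for 30 min at RT, then streptavidin donor/nickel chelate acceptor beads (10 ug/mL) for 30 min.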
JMJD2A Tudor inh: JMJD2A Tudor domain (human) inhibition; AlphaScreen JMJD2A-Tudor / H3K4me3 peptide binding; 390,000 compounds, 4.4% hits; Potency, µM (titrated, usually from 114 µM), for the others: top-dose activity change, negative = inhibition, most hits filed as inhibitors; O75164; further: on the % scale 0 is the no-effect control and ±100 the full control effect; nearly all actives have a fitted effect of over 50% in size
Target sequence (O75164 whole entry, looked up, the tested form may be a part): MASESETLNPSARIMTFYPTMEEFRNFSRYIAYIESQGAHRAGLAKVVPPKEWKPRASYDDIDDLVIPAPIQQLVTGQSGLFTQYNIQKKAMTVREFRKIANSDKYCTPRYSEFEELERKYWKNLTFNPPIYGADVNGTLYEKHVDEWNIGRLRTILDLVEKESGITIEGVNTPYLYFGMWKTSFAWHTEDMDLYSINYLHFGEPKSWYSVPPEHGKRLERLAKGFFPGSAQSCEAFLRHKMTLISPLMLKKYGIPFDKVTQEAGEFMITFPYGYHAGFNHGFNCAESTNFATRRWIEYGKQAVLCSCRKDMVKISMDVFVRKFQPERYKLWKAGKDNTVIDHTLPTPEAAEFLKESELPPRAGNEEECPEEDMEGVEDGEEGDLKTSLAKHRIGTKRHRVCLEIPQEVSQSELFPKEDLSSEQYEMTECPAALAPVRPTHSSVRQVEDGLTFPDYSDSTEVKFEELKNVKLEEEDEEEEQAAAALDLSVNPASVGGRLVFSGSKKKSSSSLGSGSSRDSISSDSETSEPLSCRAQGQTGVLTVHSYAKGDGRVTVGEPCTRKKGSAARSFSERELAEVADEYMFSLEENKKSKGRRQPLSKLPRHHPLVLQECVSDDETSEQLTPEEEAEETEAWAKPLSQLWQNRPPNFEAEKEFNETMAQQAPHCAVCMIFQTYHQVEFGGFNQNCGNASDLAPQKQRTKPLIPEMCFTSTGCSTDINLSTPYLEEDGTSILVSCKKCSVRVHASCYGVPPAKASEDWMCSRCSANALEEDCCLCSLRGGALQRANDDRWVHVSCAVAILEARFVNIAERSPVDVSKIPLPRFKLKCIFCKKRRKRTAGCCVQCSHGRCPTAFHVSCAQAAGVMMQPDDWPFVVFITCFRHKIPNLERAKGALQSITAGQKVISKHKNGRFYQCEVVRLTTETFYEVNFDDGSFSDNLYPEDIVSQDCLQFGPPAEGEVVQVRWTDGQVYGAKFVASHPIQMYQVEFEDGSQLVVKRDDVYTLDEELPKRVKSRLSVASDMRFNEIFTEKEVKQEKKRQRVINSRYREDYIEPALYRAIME
Active calls of the source: *; ? = inconclusive; . = not tested or not shown; ! = not active in a repeat; [ ] = dose if it differs, or a comment. Only some compounds are listed: those with a hit (about 12% of all), similar ones and a draw of the others. The call rests on the fitted dose curve; in most records, active means well fitted curve in the direction sought with a large enough effect; inconclusive means small, poorly fitted or top-dose-only effect, or another doubt; inactive means no such curve, though single readings can be large; an effect the other way counts as inactive or inconclusive. Potency means the concentration at half of the fitted maximal effect.

SMILES	BAZ2B inh	G9a inh	Sfp PPTase inh	HP1b chromo inh	JMJD2A Tudor inh
C/C=C1/C[C@@H](C)[C@@](C)(O)C(=O)OCC2=CCN3CC[C@@H](OC1=O)[C@@H]23	.	.	10%	22%	-19%
C[N+]1(CC(O)c2ccccc2)CCCCCC1 (stereo not drawn)	79µM*	50µM*	13%	9%	-4%
C[CH2][Hg][S]c1ccccc1C(=O)O	.	?	16µM*	?	18µM*
CCOc1ccc(S(=O)(=O)O)c2cccnc12	.	6%[12.7 µM]	71µM*	.	.
CC1CN(C(=O)c2ccc(S(=O)(=O)Nc3ccccc3F)cc2)CC(C)O1 (stereo not drawn)	-2%	-5%	.	46%	-8%
O=CC1=C(N2CCOCC2)/C(=C\c2ccccc2)CC1	-10%	40µM*	-2%	35%	-11%
C1=C(c2ccccc2)CCNC1	3%	.	5%	9%	-12%
CCOc1ccc(N2C(=O)NC(=O)/C(=C\c3ccc(N4CCOCC4)cc3C)C2=O)cc1	?	-14%[12.7 µM]	40µM*	62%	-10%
CCN1C(=O)/C(=C/c2ccc(N(CC)CC)cc2OC)C(=O)NC1=S	?	35µM*	?	7%	-24%
Cc1cc([C@@H]2CCCN2C)on1	.	?	0%	.	.
Cc1cccc(C)c1N1CCN(c2c(C)cccc2C)CC1	9%	40µM*	5%	71%	3%
CC12CC[C@H]3[C@@H](CCC4(O)C[C@H](O)CCC34/C=N/NC(=O)c3ccc(O)cc3)C1(O)CCC2C1=CC(=O)OC1 (stereo partly drawn)	-4%	.	11%	46%	-6%
CC1N(C)c2cc(NC(=O)c3ccco3)c(P(=O)(Nc3ccc([N+](=O)[O-])cc3)N3CCOCC3)cc2C1(C)C (stereo not drawn)	?	50µM*	13%	?	?
CCCC12CN3CC(C)(CN(C1)C3c1c(C)[nH]c(=O)[nH]c1=O)C2=O (stereo not drawn)	-13%	?	.	16%	-19%
Cc1ccc(NC(=O)COC(=O)CCc2c[nH]c3ccccc23)cc1[N+](=O)[O-]	?	40µM*	?	-23%	?
C=C1Nc2ccccc2C(=O)N1c1ccccc1C	.	-8%[12.7 µM]	10%	.	.
CC(C)(C)[C@]1(O)C[C@@H]2OC(=O)CC23C(=O)O[C@@H]2OC(=O)[C@H](O)C231 (stereo partly drawn)	.	29%[59 µM]	15%	.	.
O=C(Cc1ccc(Br)cc1)N1CCN(Cc2ccccc2)CC1	4%	2%[12.7 µM]	-11%	19%	-5%
CCCCN1C(=O)NC(=O)C2(Cc3cc(C)ccc3N(C)C2)C1=O (stereo not drawn)	-7%	?	?	31%	-16%
S=C(S)N1CCCC1	12%	0.71µM*	5.6µM*	11%	-13%
CN1CCC2(CC1)N=C(c1ccc(F)cc1)C(=S)N2	-1%	25µM*	79µM*	?	32µM*
Cc1cc(/C=C2\C(=O)NC(=O)N(Cc3ccccc3)C2=O)c(C)n1C1CC1	-14%	.	-7%	16%	?
COc1cccc(N2C(=O)NC(=O)/C(=C/c3ccc([N+](=O)[O-])s3)C2=O)c1	35µM*	11µM*	25µM*	35µM*	22µM*
C/C(O)=C(/C#N)C(=O)Nc1cc(Br)ccc1Br	.	.	8%	.	.
C[C@]12CCC3C(CC[C@H]4C[C@@H](O)CC[C@]34C)[C@@H]1CCC2=O (stereo partly drawn)	.	.	19%	.	.
SMILES	BAZ2B inh	G9a inh	Sfp PPTase inh	HP1b chromo inh	JMJD2A Tudor inh
COC(C)C(O)(C(=O)OC1=CCN2CC[C@H](O)[C@H]12)C(C)C (stereo partly drawn)	.	.	8%	.	.
CCOC(=O)c1c(N)n(Cc2ccco2)c2nc3ccccc3nc12	.	15%[59 µM]	?	34%	-2%
O=Cc1cn(Cc2c(F)cccc2Cl)c2ccccc12	-1%	45%[59 µM]	50µM*	47%	14%
CN1CCCCC1Cn1cc(C(=O)c2cc([N+](=O)[O-])ccc2I)c2ccccc21 (stereo not drawn)	.	.	-21%	.	.
O=C1C=C2C=C[C@@H]3C[C@@]2(O1)[C@H]1CCCCN31	.	.	16%	.	.
C=CCN1CC[C@]23c4c5ccc(O)c4O[C@@H]2/C(=N/N=C2\CC[C@@]4(O)C6Cc7ccc(O)c8c7[C@@]4(CCN6CC=C)[C@@H]2O8)CC[C@@]3(O)C1C5	.	13µM*!	.	.	.
O=[N+]([O-])c1ccc(O[C@@H]2O[C@H](CO)[C@@H](O)[C@H](O)[C@H]2F)c([N+](=O)[O-])c1	.	24µM*!	.	.	.
C[C@@]12CCC3C(CCC4=CC(=O)CC[C@]43C)C1CCC2O (stereo partly drawn)	.	.	-20%	.	.
O=c1[nH]c(=O)n([C@H]2C[C@H](O)[C@@H](CO)O2)cc1/C=C/Br	.	17%[12.7 µM]	3%	.	.
O=C(O)CCn1cc(C=C2C(=O)NC(=S)NC2=O)c(-c2cc3ccccc3oc2=O)n1	50µM*	11µM*	10µM*	-13%	89µM*
Nc1ncnc2c1ncn2[C@@H]1O[C@@H]2CO[P@](=O)(S)O[C@H]2[C@H]1O	.	9%[59 µM]	-4%	.	.
CCOc1cc(/C=C2\C(=O)NC(=O)N(C)C2=O)cc([N+](=O)[O-])c1O	-11%	50µM*	28µM*	31%	-2%
CCN(CC)c1ccc(CC2C(=O)N(C)C(=O)N(C)C2=O)cc1	45µM*	13µM*	?	?	45µM*
Cc1ccc2c(c1)CC1(CN2C)C(=O)NC(=O)N(c2cc(C)ccc2C)C1=O (stereo not drawn)	3%	5.6µM*	-7%	67%	-29%
COc1cc(CN2CC=C(c3ccc(F)cc3)CC2)cc(OC)c1	2%	.	-1%	49%	6%
COc1cc(OC)c(OC)cc1/C=C1\C(=O)NC(=O)N(Cc2ccccc2)C1=O	-28%	?	-14%	17%	-7%
O=C(Cc1ccccc1)N1CCN(Cc2ccc(F)cc2)CC1	79µM*	.	-23%	?	10µM*
CC(Cc1ccc(C(C)(C)C)cc1)CN1CC(C)OC(C)C1 (stereo not drawn)	.	.	-2%	.	.
CCC(CC)c1nnc(NC(=O)CC(C)c2ccccc2)s1 (stereo not drawn)	1%	?	-17%	-14%	-14%
CC(C)[C@@]1(NC(=O)[C@@H]2C[C@@H]3c4cccc5[nH]cc(c45)C[C@H]3N(C)C2)O[C@@]2(O)[C@@H]3CCCN3C(=O)[C@H](Cc3ccccc3)N2C1=O	40µM*	?	79µM*!	5%	-31%
CCC(C)C1N=C(c2ccccc2)c2cc(Cl)ccc2N(CC(=O)NCc2ccco2)C1=O (stereo not drawn)	7%	4%	1%	69%	-7%
COC12C(COC(N)=O)C3=C(C(=O)C(C)=C(N)C3=O)N1CC1C2N1C (stereo not drawn)	-33%	50µM*	-11%	31%	?
